Screens: PubChem BioAssay, several laboratories
Anthrax LF prot: Bacillus anthracis LF protease inhibitors, primary screen, biochemical, multiplex microsphere, MLPCN library; Lethal factor (Bacillus anthracis), P15917; multiplex microsphere protease cleavage assay; inhibition, % at 10 µM; hit rate 0.12% among 360,000; AID 588501, 2011; also: plate controls were buffer without enzyme for full effect and enzyme alone for no effect
BoNT-A LC inh2: BoNT/A light chain protease inhibitors, primary screen, biochemical, flow cytometry, MLPCN library; Botulinum neurotoxin type A light chain protease (Clostridium botulinum A str. ATCC 3502); multiplex microsphere protease substrate cleavage; inhibition, % at 10 µM; hit rate 0.17% among 360,000; AID 588499, 2011; also: plate controls were buffer without enzyme for full effect and enzyme alone for no effect
TcdB GH inh: TcdB glycohydrolase inhibitors, primary screen, biochemical, single point, plate reader | TcdB glycohydrolase enzymatic assay | hit rate 0.24% among 350,000 | Toxin B (Clostridioides difficile), P18177 | inhibition, % at 9.99 µM; in the data active = inhibition above about 10%
Autofluor counter: counter-screen for toxin protease inhibitors: compound fluorescence; compound autofluorescence counterscreen, microsphere flow cytometry; active compounds read high; fluorescence intensity (no concentration beside the values); hit rate 3.1% among 360,000; in the data active = fluorescence intensity above about 16000; inconclusive = no clear call, values can overlap the other calls
BoNT F protease: BoNT/F light chain protease inhibitors, primary screen, biochemical, flow cytometry, MLPCN library. Botulinum neurotoxin type F light chain protease (Clostridium botulinum). Multiplex microsphere protease cleavage assay. inhibition, % at 10 µM. hit rate 0.22% among 360,000. AID 588497, 2011; in the data active = inhibition above about 35%, passing the limit was not always enough; inconclusive = no clear call, values can overlap the other calls; also: plate controls were buffer without enzyme for full effect and enzyme alone for no effect
An asterisk follows results filed as active; ? = inconclusive; · = not tested or not shown. This is one part of a sample in which hits are shown more often than they occur. Rule as the data show it, unless noted: active = inhibition above about 30%; inconclusive = no clear call, values can overlap the other calls; inactive = below that.

SMILES | Anthrax LF prot | BoNT-A LC inh2 | TcdB GH inh | Autofluor counter | BoNT F protease
Cn1c(-c2ccc(F)cc2)cnc1NCc1ccccc1 | -4 | -3 | · | 17208* | -6
O=c1oc(-c2ccc(Br)cc2)nc2ccccc12 | 10 | -5 | 12* | 3856 | -72
Cc1csc(SCC(=O)Nc2ccc(Cl)cn2)n1 | 1 | 0 | · | 4502 | -4
O=C(CSc1ncn(-c2ccccc2)n1)N1CCc2ccccc21 | 0 | 1 | · | 4546 | -8
Cn1c(O)c(C2=c3ccccc3=NC2=O)sc1=Nc1ccc(Cl)cc1 | 0 | 3 | · | 19149* | 2
CCOC(=O)C1CCCN(CC(=O)NC2CC2)C1 (stereo unspecified) | -3 | -2 | · | 16644* | 2
O=C(NCc1cccs1)C1CCCN(c2nc3ccccc3o2)C1 (stereo unspecified) | 1 | 1 | · | 16144* | 1
O=C(c1ccco1)C12CN3CN(CN(C3)C1)C2 | -4 | 4 | · | 21201* | 2
COc1ccc(CN2CCN(c3ccccc3)CC2)c(C)c1C | -1 | ? | · | 23743* | -6
COc1ccc(S(=O)(=O)Nc2c(C)n(C)n(-c3ccccc3)c2=O)cc1Br | -10 | -2 | 1 | 3820 | -7
O=C(Nc1ccc(S(=O)(=O)N2CCCCCC2)cc1)c1ccc(Br)o1 | -1 | -2 | · | 21567* | -5
Cc1noc(C)c1NC(=O)N(C)C[C@H]1OCCCC[C@H](C)Oc2ccc(NC(=O)CCC(F)(F)F)cc2C(=O)N([C@H](C)CO)C[C@@H]1C | · | · | -1 | · | ·
CCc1cc2c(=O)c(-c3nc4ccccc4n3C)c(C(C)C)oc2c(CN2CCN(C)CC2)c1O | -3 | -4 | · | 20753* | -9
C[C@H](CO)N1C[C@H](C)[C@H](CN(C)CC2CC2)Oc2c(NS(C)(=O)=O)cccc2C1=O | · | · | 1 | · | ·
C[C@@H](NC(=O)C[C@@H]1CC[C@H](NC(=O)C2CCC2)[C@@H](CO)O1)c1ccccc1 | · | · | -1 | · | ·
S=c1[nH]nc(-c2ccccn2)n1/N=C/c1ccc(Cl)cc1 | 1 | -5 | 15* | ? | ?
COc1ccc2ccccc2c1CN(C)Cc1ccccc1 | -12 | -1 | 1 | 3116 | -7
CN(C)C(=O)[C@H]1[C@H](CO)[C@H]2Cn3c(ccc(-c4ccccc4F)c3=O)[C@@H]1N2C(=O)c1ccncc1 | · | · | 0 | · | ·
NS(=O)(=O)c1ccc(CCNC(=O)c2ccc(CS(=O)(=O)c3ccc(Br)cc3)o2)cc1 | 1 | 5 | 12* | 4531 | 3
CCNC(=O)Nc1ccc2c(c1)C(=O)N(C)[C@H]1CC[C@@H](CC(=O)NCc3ccccc3F)O[C@H]1CO2 | · | · | 1 | · | ·
Cc1[nH]n(-c2ccccc2)c(=O)c1N=Nc1cccc([N+](=O)[O-])c1 | -8 | -2 | -3 | 4038 | 42*
CCN1[C@@H]2Cn3c(ccc(-c4cccnc4)c3=O)[C@H]1[C@@H](C(=O)NCc1ccccc1)[C@@H]2CO | · | · | -2 | · | ·
CCNC(=O)CC1C(=O)N(c2ccccc2)C(=O)N1CCc1ccc(OC)c(OC)c1 (stereo unspecified) | 0 | ? | · | 22965* | 2
CCCc1cc(=O)n2[nH]c(C)cc2n1 | 0 | -3 | · | 24507* | -5
CO[C@@H]1CN(C)C(=O)c2cc(C#N)ccc2OC[C@H]2O[C@H](CC[C@H]2OC)CCN(C)C(=O)[C@H]1C | · | · | -1 | · | ·
SMILES | Anthrax LF prot | BoNT-A LC inh2 | TcdB GH inh | Autofluor counter | BoNT F protease
O=C(NCCCn1ccnc1)c1sc2cccc(F)c2c1Cl | 5 | 5 | · | 21856* | 4
O=S(=O)(N[C@H]1CC[C@@H](CCn2cc(-c3cccc(F)c3)nn2)O[C@@H]1CO)c1ccccc1 | · | · | -1 | · | ·
CCCC#Cc1ccc([C@@H]2[C@@H](CO)N3C(=O)CN(C(=O)NCCC)C[C@H]23)cc1 | · | · | 0 | · | ·
COc1cc(NC(=O)c2noc(C)c2[N+](=O)[O-])c(OC)cc1Cl | 0 | -1 | 2 | 5565 | 4
Cc1cc(C(=O)N2CCN(Cc3ccc4c(c3)OCO4)CC2)cs1 | -2 | -5 | 0 | 25075* | -6
CCCNC(=O)COc1ccc2c(=O)c(Oc3ccccc3F)coc2c1 | 0 | 0 | 0 | 2409 | -3
Cc1ccc(-c2cc(C)nc3nc(N)nn23)cc1 | 1 | 0 | · | 16426* | 3
O=C(c1ccccn1)N1CC(=O)N2[C@H](CO)[C@H](c3ccc(C#Cc4ccccc4)cc3)[C@@H]2C1 | · | · | 0 | · | ·
